The text below walks through data of PubChem BioAssay (EPA / NIEHS).

Molecules are shown by their SMILES. A structure can be active in one record and inactive in another. Active and inactive are the calls of the source. Rule for the calls: active = hit-call score of the fitted dose curve at least 0.9, where 1 is the maximum; inactive = score below 0.9.

A short description of the assay: ATG_AP_1_CIS: Attagene CIS-FACTORIAL HepG2 Assay for human Activator Protein 1 (AP-1) (AID 2282931). Conditions: HepG2 Attagene cis-factorial AP-1 reporter mRNA; actives raise or lower the signal. The method, then: ATG_CIS is a cell-based, multiplexed-readout assay that uses HepG2, a human liver cell line, with measurements taken at 24 hours after chemical dosing in a 24-well plate.ATG_AP_1_CIS is one of 52 assay component(s) measured or calculated from the ATG_CIS assay. It is designed to make measurements of mRNA induction, a form of inducible reporter, as detected with fluorescence intensity signals by Reverse transcription polymerase chain reaction (RT-PCR) and Capillary electrophoresis technology.Data from the assay component ATG_AP_1_CIS was analyzed into 1 assay endpoint. This assay endpoint, ATG_AP_1_CIS, was analyzed with bidirectional fitting relative to DMSO as the negative control and baseline of activity. Using a type of inducible reporter, measures of mRNA for gain or loss-of-signal activity can be used to understand the reporter gene at the transcription factor-level as they relate to the gene FOS and JUN. Furthermore, this assay endpoint can be referred to as a primary readout, because this assay has produced multiple assay endpoints where this one serves a reporter gene function. To generalize the intended target to other relatable targets, this assay endpoint is annotated to the dna binding intended target family, where the subfamily is basic leucine zipper.
Human liver HepG2 cells are transiently transfected with multiple reporter transcription units (MRTUs) in 6-well plates using FuGene 6 reagent (Roche; 3 ml FuGene/1 mg DNA). The MRTU constructs are regulated by a cis-regulating element (promoter). […] A major difference between the CIS and TRANS system is that in CIS activities of endogenous TFs are measured, whereas the TRANS assay evaluates changes in activities of exogenous, chimeric NR-Gal4 proteins. […] At the end of 24 hour incubation, total RNA was isolated using TriZol reagent (Invitrogen). The isolated RNA is then reverse-transcribed using oligo(dT) primer and Mo-MLV reverse transcriptase (Invitrogen) with DNAse I (Ambion) treatment for 30 min. The one-tenth of the produced cDNA was amplified by PCR using Taq DNA polymerase (Invitrogen) and two reporter sequence-specific primers. The PCR products were fluorescently labeled by primer extension with 6-arboxyfluorescein (6-FAM) 5'-labeled reporter sequence-specific primer (2 min at 95 C, 20 s at 68 C and 10 min at 72 C) and these products were digested with 5U of HpaI (New England Biolabs) for 2h at 37 C. The fragments were purified using Qiaquick PCR columns (Qiagen), analyzed on an ABI 3130xL genetic analyzer (Applied Biosystems) with peak positions identified by using a set of X-rhodamine (ROX)-labeled MapMarker1000 molecular weight standards (BioVentures). The raw capillary electrophoresis data was processed using Attagraph software (Attagene).
For `NC(=Nc1ccccc1)Nc1ccccc1`, the compound was called inactive.
Take `CCCCCCC(C=O)=Cc1ccccc1`: the AC50 – broadly, the concentration giving half of the maximal activity seen – is 60 µM (active) and the call was inactive.
Turning to `O=C1c2c(O)cccc2Cc2cccc(O)c21`, the call was inactive.
Still for that read-out and setting: the value for `CCCCCCC(CCCCCCCCCCC(=O)OCC(COC(C)=O)OC(C)=O)OC(C)=O` (stereo not given) was “inactive”; that for `CC(=O)O` was “inactive”.
`CCC(C)N(C)C(=O)c1cc2ccccc2c(-c2ccccc2Cl)n1` (stereo not given): the AC50 is 84.8 µM (active).
Same read-out and setting: the value for `S=c1[nH]c2ccccc2s1` was 19.8 µM (active).
Consider `C=CCc1ccc(OC)c(OC)c1`, for which the result was inactive.
With `CN(C)C(=O)NC1(c2ccccc2)CCN(CC[C@@]2(c3ccc(F)c(F)c3)CN(C(=O)c3ccccc3)CCO2)CC1`, the AC50 was 100 µM (active).
On to `C/C=C/C=C/C(=O)O`, for which the compound was classed as inactive.
Same read-out and setting: the entry for `Cc1ccc(C(C)(C)C)c(O)c1` is “inactive”; for `CCOCCOCCO` it is “inactive”; for `C=CCCCCCCCCCCCC` it is “inactive”.
As for `O=C1NC(=O)C(c2ccccc2)(c2ccccc2)N1`, the call was inactive.
Still for that read-out and setting: the entry for `Cc1occc(=O)c1O` is “inactive”.
`COC(=O)[C@H]1[C@H]2C[C@@H]3c4[nH]c5cc(OC)ccc5c4CCN3C[C@H]2C[C@@H](OC(=O)c2cc(OC)c(OC)c(OC)c2)[C@@H]1OC`: the AC50 is 25.5 µM (active).
Consider `Oc1ccccc1O`, for which the AC50 was 13.3 µM (active).
On to `O=[Si]=O`, for which the call was inactive.
Still for that read-out and setting: the entry for `CCCC[C@H]1CN(CC2CCOCC2)C(=O)OC12CCN(C1(C)CCN(C(=O)c3c(C)ncnc3C)CC1)CC2` is “inactive”.
Consider `Nc1nc(=S)c2[nH]cnc2[nH]1`, for which the AC50 is 12 µM (active).
In the case of `CC(=O)OCC(COC(C)=O)OC(C)=O`, the outcome was inactive.
Take `CCCCC(CC)COP(=O)(OCC(CC)CCCC)OCC(CC)CCCC` (stereo not given): the compound was classed as inactive.
Still for that read-out and setting: the entry for `Cc1cn([C@H]2C=C[C@@H](CO)O2)c(=O)[nH]c1=O` is “inactive”.
`CC(=O)O[C@]1(C(C)=O)CC[C@H]2[C@@H]3C=C(Cl)C4=CC(=O)[C@@H]5C[C@@H]5[C@]4(C)[C@H]3CC[C@@]21C`: the compound was called inactive and the AC50 is 71.5 µM (active) [middle of 4 runs].
As for `Nc1nc(Cl)nc2c1ncn2[C@H]1C[C@H](O)[C@@H](CO)O1`, the compound was called inactive.
The same measure, in the same setting: the value for `O=C(O)CN(CC(=O)O)CC(=O)O` was “inactive”.
As to `CCCCCCCCCCCCCCCCO`, the compound was called inactive.
For the compound `CCCCOC(=O)CCCCC(=O)OCCCC`, the outcome was inactive.
With `CC(C)(O)c1ccc(CNC(=O)c2cccnc2Oc2ccc(F)cc2)cc1`, the compound was classed as inactive.
On the same count and under the same terms, the entry for `COC(=O)CCCC(=O)OC` is “inactive”; for `O=C(NS(=O)(=O)/C=C/c1cccs1)c1ccc(F)cc1Br` it is “inactive”; for `CN(C)CCCN(C)CCCN(C)C` it is “inactive”.
Turning to `O=C1OC(c2ccc(O)cc2)(c2ccc(O)cc2)c2ccccc21`, the AC50 is 169 µM (active).
As to `O=C1O[C@H]([C@H](O)CO)C(O)=C1O`, the compound was classed as inactive.
Same read-out and setting: the entry for `Cc1ccc(-c2cc(C(F)(F)F)nn2-c2ccc(S(N)(=O)=O)cc2)cc1` is “inactive”; for `COC(=O)CCC(=O)OC` it is “inactive”; for `CO[C@@H]1COCC[C@@H]1N[C@@H]1CC[C@@](C(=O)N2CCc3ncc(C(F)(F)F)cc3C2)(C(C)C)C1` it is “inactive”.
Same read-out and setting: the value for `NC1CCCCC1` was “inactive”.
